# Assay outcomes: PubChem BioAssay, National Center for Advancing Translational Sciences (NCATS)
# Sampled rows, rich in hits. Any-hit rate of the full collection: about 6.5%.
# Lassa entry inh – blocks Lassa virus binding to or entry into cells | Lassa virus pseudotype entry inhibition, cell reporter | Potency, µM (top dose mostly 37.9 µM), hits mostly inhibitors | 300,000 compounds, 1.2% hits; calls by dose curve; tested in HEK293 cells; also: nearly all actives have a fitted effect of over 50% in size
# MARV entry inh – inhibitors of Marburg virus binding or cell entry; 300,000 compounds, 1.8% hits; Marburg virus pseudotyped entry inhibition, cell reporter; AID 540276; Potency, µM (top dose mostly 37.8 µM), usual class: inhibitors; calls by dose curve; tested in HEK293 cells
# FMDV inh – antivirals against foot and mouth disease virus; AID 1159524; Potency, µM (series often up to 57.9 µM), actives largely listed as inhibitors; 410,000 compounds, 1.2% hits; FMDV antiviral cell-based qHTS; calls by dose curve; tested in HEK293T cells; also: read-out not given here; nearly all actives have a fitted effect of over 45% in size
# VACV mCherry inh – inhibitors of vaccinia virus infection (mCherry reporter signal); Vaccinia virus mCherry reporter infection, fluorescence; Potency, µM (doses to about 36.5 µM), actives largely listed as inhibitors; 310,000 compounds, 0.63% hits; AID 720579; calls by dose curve; tested in A549 cells; also: nearly all actives have a fitted effect of over 35% in size
# VACV Venus inh – vaccinia inhibition (Venus reporter); 330,000 compounds, 0.46% hits; Potency, µM (series often up to 36.5 µM), hits mostly inhibitors; Vaccinia virus Venus reporter expression, fluorescence; calls by dose curve; tested in A549 cells; also: nearly all actives have a fitted effect of over 30% in size
# HCMV antiviral – blocks human cytomegalovirus replication; HFF cells, HCMV-luciferase reporter, 72 h; stronger effect = lower value; AID 1259415; activity change, negative = inhibition, % at 57.5 µM; 410,000 compounds, 4.5% hits; in the data active = activity change below about -60%; inconclusive = no clear call, values can overlap the other calls; inactive = above about -39%
#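 Two compound doses tested in HFFs infected with HCMV-luciferase, MOI 1 PFU/cell, 72 h at 37C. Lysate luminescence read with OneGlo; data normalized against buffer-only and 10uM Salinomycin inhibitor controls.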
# Numbers stand for hits; n = inactive; u = inconclusive; x = not tested or not shown; ! = not confirmed by another sample; [ ] = remark or other dose.
SMILES,Lassa entry inh,MARV entry inh,FMDV inh,VACV mCherry inh,VACV Venus inh,HCMV antiviral
COc1cccc(/C=N/N2C(=O)CSC2=S)c1O,n,u,n,n,n,n
CN(C)c1ccc(CNC(=O)c2csc(N3CCN(CCc4ccccc4)C3=O)n2)cc1,x,x,x,x,x,n
COc1ccc(-n2c(C)c([N+](=O)[O-])c3ccc(O)c(CN(C)C)c32)cc1,n,u,n,x,n,-91.9
CN(C)c1ccc(/C=C/c2ccnc3ccccc23)cc1,x,x,x,n,n,x
CCc1ccc(C(=O)c2cncc(Br)c2)cc1,n,u,n,n,n,-69.1
Cn1c(SCC(=O)N2c3ccccc3CCc3ccccc32)nnc1-c1cc2ccccc2cc1O,n,u,n,n,u,-65
CS(=O)(=O)Nc1cccc2cccnc12,n,n,n,x,n,n
CCc1nc(SCC(=O)N2CCCc3ccccc32)c2oc3ccccc3c2n1,18.3µM,u,n,x,x,n
FC(F)(F)c1nnc2c(Sc3ccccc3)nc3ccccc3n12,n,n,n,x,x,-100.8
Cc1nn2c(=O)cc(COC(=O)c3cccc(NC(=O)c4cccs4)c3)nc2s1,n,x,10µM,n,n,n
Cc1ccc2nc(-c3ccc(C)o3)c(Nc3ccc(Cl)cc3)n2c1,x,x,x,n,n,x
CC(=O)Nc1ccc(S(=O)(=O)Nc2cc(-c3cn4ccccc4n3)ccc2C)cc1,u,n,n,n,n,n
O=C(Nc1ccc2ccccc2c1)c1nc(S(=O)(=O)Cc2ccccc2F)ncc1Cl,x,x,x,n,n,x
CCCCN(CCCC)c1ccc(Cn2ccc3ccccc32)cc1,x,x,x,n,n,x
NNC(=O)c1cncc(Br)c1,n,n,n,n,n,n
CC(C)(C)c1ccc(C(=O)Nc2ccc(CN3CCS(=O)(=O)CC3)cc2)cc1,u,u,u,n,n,-80
COc1ccc(C(=O)NCC2Cc3cccc(-c4ccc(S(C)(=O)=O)cc4)c3O2)c(OC)n1 (centres undefined),x,x,n,n,n,x
COc1ccc2c(c1)c(C(C)=O)c(C)n2-c1ccccc1,n,n,x,n,n,n
CCCNC(=O)Cn1c(SCc2ccccc2C)nc2ccncc21,x,x,x,n,n,x
CCn1c(=O)cc(OCC(=O)N(C)c2ccc(OC)cc2)c2ccccc21,n,n,n,n,n,-72
CN(CC(=O)Nc1ccccc1Br)C(=O)CNC(=O)c1ccc(Oc2ccccc2)cc1,x,x,n,x,x,-63.0
CCC[C@H]1[C@@H](NS(=O)(=O)c2ccc(Cl)cc2)CC[C@@]23CCCN2C(=O)CCC[C@@H]13,x,x,x,x,x,n
Cc1ccc(S(=O)(=O)N2CCCc3cc(NS(=O)(=O)c4cccc(Cl)c4)ccc32)cc1,u,x,u,u,u,n
CC(=O)Nc1ccc(NS(=O)(=O)c2ccc3c(c2)CC(C)N3C(=O)C2CCC2)cc1 (centres undefined),u,x,n,n,n,n
C=CC1=C2C=C(C3CC3)N(C3CCCC3)C=C2C(=O)C(C)(OC(=O)c2ccco2)C1=O (centres undefined),x,n,x,x,x,x
SMILES,Lassa entry inh,MARV entry inh,FMDV inh,VACV mCherry inh,VACV Venus inh,HCMV antiviral
N#C/C(=C\c1ccc([N+](=O)[O-])cc1)c1ccccn1,n,n,n,n,n,-75
Cn1c(=S)[nH]c2sc3c(c2c1=O)CCC(C(C)(C)C)C3 (centres undefined),x,x,x,x,x,-95
O=C(Nc1cccc(-c2nc3cccnc3s2)c1)c1cccc(Br)c1,n,n,n,n,n,-67
COc1ccc2c(c1)C(=O)[C@@H](O)[C@H](c1ccc(OC)c(Br)c1)O2,u,n,n,4µM,u,x
CCCCC(=O)Nc1ccccc1C(=O)N1CCOCC1,n,n,n,x,x,n
COc1cccc(N2CCN(c3ncnc4c3[nH]c3ccccc34)CC2C)c1 (centres undefined),x,x,x,x,x,-102.5
COC(=O)C1=C(C)N(Cc2cccc(C(F)(F)F)c2)C(=NCc2ccc(C(F)(F)F)cc2)NC1c1cccc(F)c1 (centres undefined),x,x,x,x,x,-99
COc1ccc(C=CC(=O)c2cc(O)ccc2O)cc1,u,n,n,7.9µM,n,u
Cc1cc(C(C)(C)C)cc(C)c1S(=O)(=O)N1CC(=O)Nc2ccccc21,11.2µM,n,n,n,n,u
CC(C)(C)c1ccc(OCC(=O)N2CCN(c3ncccn3)CC2)cc1,x,x,n,x,x,x
CCCCn1c(N)c(N(CCOC)C(=O)CSc2ccccc2C)c(=O)[nH]c1=O,n,n,n,n,n,n
Nc1ncc(S(=O)(=O)c2ccc([N+](=O)[O-])cc2)s1,n,n,n,7.08µM,u,n
COC(=O)C1=C(C)N(Cc2ccccc2)C(=NCc2ccco2)N[C@H]1c1cccc(F)c1,x,x,n,n,n,n
CC(C)(C)CC(C)(C)c1ccc(O)c(Cc2ccc(Cl)cc2Cl)c1,x,x,28µM,u,u,-86
O=S(=O)(Nc1cc2nc3ccccc3nc2n1Cc1ccccc1)c1ccc(Cl)cc1,7.31µM!,u,n,n,n,-90.7
O=C(CSC1=NCCS1)Nc1ccnc2ccccc12,n,n,x,u,n,-73
Cc1n[nH]c(C)c1CCCCOc1ccccc1,n,n,u,n,n,-82.4
CN(c1ccc(C(=O)O)cc1)S(=O)(=O)c1ccccc1,n,n,n,x,n,n
O=C(COc1ccc(CO)cc1Cl)Nc1ccc(F)cc1,u,6.5µM,n,x,x,n
COc1ccc(NS(=O)(=O)c2cccc(NC(=O)c3ccc(S(=O)(=O)N4CCCCCC4)cc3)c2)cc1,8.2µM,3.5µM,n,u,u,x
C=CCn1c(SCC(=O)Nc2cccnc2Cl)nnc1-c1ccccc1F,u,n,u,n,n,-65
CCOC(=O)/C=C/[C@H](C)NC(=O)C(F)(F)F,x,x,x,x,x,n
O=C(NCc1cccnc1)/C(=C/c1ccc(-c2ccc(Cl)cc2)o1)S(=O)(=O)c1ccccc1,18.3µM,u,3.55µM,x,x,x
COc1ccc(CN2C(=O)N(c3ccc(C)cc3)C(=O)C2CC(=O)Nc2ccccc2)cc1OC (centres undefined),n,n,n,n,n,n
Cc1ccc(C)c(NC(=O)CN(C)C(=O)c2cccc(S(=O)(=O)N3CCCC3)c2)c1,n,n,n,n,n,n
Cc1sc2ncnc(N3CCN(S(=O)(=O)c4ccc(C(C)(C)C)cc4)CC3)c2c1C,x,x,u,x,x,-82
Cc1cc([N+](=O)[O-])ccc1NC(=O)Nc1ccccc1F,n,n,n,n,n,-60.7
CC(NC(=O)CSc1ncn[nH]1)c1ccc(Cl)cc1Cl (centres undefined),n,n,n,n,n,-61
S=C(SCc1nc(-c2ccc(Cl)cc2)no1)N1CCSCC1,x,x,x,x,x,n
